Test results published in the supplement of paper PMC3414501.
Counter-ions that a name gives are not always drawn.

These compounds were tested on S. cerevisiae NKY1551 his4x/his4B, sporulating (assay: HIS4 meiotic recombination assay sensitivity score (z-score vs DMSO controls); higher = stronger inhibition of sporulation/recombination, active = hit call of the paper).
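Note: active if sensitivity score above 5.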

SMILES	HIS4 meiotic recombination assay sensitivity score
NC1CCN(c2cccc(Cl)n2)CC1 (stock concentration (mM, diluted 1:100): 10)	2.37 (inactive)
O=C1[C@H]2CCCC[C@H]2C(=O)N1CCCCN1CCN(c2nsc3ccccc23)CC1 [Perospirone hydrochloride] (stock concentration (mM, diluted 1:100): 9.4)	-2.62 (inactive)
COCC1=C(C(=O)OC(C)OC(=O)OC(C)C)N2C(=O)[C@@H](NC(=O)/C(=N\OC)c3csc(N)n3)[C@H]2SC1 (stereo partly specified) [Cefpodoxime proxetil] (stock concentration (mM, diluted 1:100): 7.7)	-1.5 (inactive)
CC(=O)NCCCCCCNC(C)=O [Hexamethylene bisacetamide] (stock concentration (mM, diluted 1:100): 10)	-0.63 (inactive)
NC(N)=Nc1nc(CSCC/C(N)=N/S(N)(=O)=O)cs1 [Famotidine] (stock concentration (mM, diluted 1:100): 10)	-0.42 (inactive)
CNCC[C@@H](Oc1ccccc1C)c1ccccc1 [Atomexetine hydrochloride] (stock concentration (mM, diluted 1:100): 8.7)	10.1 (active)
COc1cc(N)c(Cl)cc1C(=O)NC1CCN(CCCOc2ccc(F)cc2)CC1OC (stereo unspecified) [Cisapride] (stock concentration (mM, diluted 1:100): 10.5)	-0.37 (inactive)
CC[N+](C)(CC)CCOC(=O)C(O)(c1ccccc1)C1CCCCC1 (stereo unspecified) [Oxyphenonium bromide] (stock concentration (mM, diluted 1:100): 10)	1.35 (inactive)
CC(C)NCC(O)COc1ccc(COCCOC(C)C)cc1 (stereo unspecified) [Bisoprolol fumarate] (stock concentration (mM, diluted 1:100): 8.5)	-0.11 (inactive)
CC(=O)[C@]1(O)Cc2c(O)c3c(c(O)c2[C@@H](O[C@H]2C[C@H](N)[C@H](O)[C@H](C)O2)C1)C(=O)c1ccccc1C3=O [Idarubicin hydrochloride] (stock concentration (mM, diluted 1:100): 9.3)	-2.94 (inactive)
COC(=O)C1=C(C)NC(C)=C(C(=O)OC2CCCN(Cc3ccccc3)C2)C1c1cccc([N+](=O)[O-])c1 (stereo unspecified) [Benidipine hydrochloride] (stock concentration (mM, diluted 1:100): 6)	-1.2 (inactive)
O=c1c(-c2ccccc2)c1-c1ccccc1 [Diphenylcyclopropenone] (stock concentration (mM, diluted 1:100): 10)	-0.87 (inactive)
CC(Oc1c(Cl)cccc1Cl)C1=NCCN1 (stereo unspecified) [Lofexidine hydrochloride] (stock concentration (mM, diluted 1:100): 10)	1.48 (inactive)
Clc1cccc(Cl)c1NC1=NCCN1 [Clonidine] (stock concentration (mM, diluted 1:100): 10)	-0.25 (inactive)
O=C(O)COCCN1CCN([C@H](c2ccccc2)c2ccc(Cl)cc2)CC1 [Levocetirizine] (stock concentration (mM, diluted 1:100): 10.7)	-0.24 (inactive)
C=CC1=C(C(=O)O)N2C(=O)[C@@H](NC(=O)/C(=N\OCC(=O)O)c3csc(N)n3)[C@H]2SC1 [Cefixime trihydrate] (stock concentration (mM, diluted 1:100): 10)	-3.32 (inactive)
C[N+]1(C)CCC(OC(=O)C(O)(c2ccccc2)C2CCCC2)C1 (stereo unspecified) [Glycopyrrolate] (stock concentration (mM, diluted 1:100): 10)	-0.65 (inactive)
Cc1cccc(Nc2ccncc2S(=O)(=O)NC(=O)NC(C)C)c1 [Torasemide] (stock concentration (mM, diluted 1:100): 9.9)	0.74 (inactive)

SMILES	HIS4 meiotic recombination assay sensitivity score
Cc1c(O)c(=O)ccn1C [Deferiprone] (stock concentration (mM, diluted 1:100): 10)	-0.12 (inactive)
CC1CNc2c(cccc2S(=O)(=O)N[C@@H](CCCNC(=N)N)C(=O)N2CC[C@@H](C)C[C@@H]2C(=O)O)C1 (stereo partly specified) [Argatroban] (stock concentration (mM, diluted 1:100): 10.1)	0.32 (inactive)
O=c1[nH]cnc2c1ncn2[C@H]1CC[C@@H](CO)O1 [Didanosine] (stock concentration (mM, diluted 1:100): 10.1)	0.35 (inactive)
Cc1[nH]cnc1CN1CCc2c(c3ccccc3n2C)C1=O [Alosetron hydrochloride] (stock concentration (mM, diluted 1:100): 8.9)	-3.51 (inactive)
C[C@@H]1C[C@H]2[C@@H]3CCC4=CC(=O)C=C[C@]4(C)[C@@]3(F)[C@@H](O)C[C@]2(C)[C@H]1C(=O)CO [Desoximetasone] (stock concentration (mM, diluted 1:100): 10)	-1.12 (inactive)
NC1CCN(c2nc3c(cc2F)c(=O)c(C(=O)O)cn3-c2ccc(F)cc2F)C1 (stereo unspecified) [Tosufloxacin tosylate] (stock concentration (mM, diluted 1:100): 7)	-2.15 (inactive)
CN(C)CCN(Cc1ccccc1)c1ccccn1 [Tripelennamine hydrochloride] (stock concentration (mM, diluted 1:100): 10)	8.14 (active)
CN1[C@@H]2CC[C@H]1C[C@@H](OC(=O)c1c[nH]c3ccccc13)C2 [Tropisetron hydrochloride] (stock concentration (mM, diluted 1:100): 7.7)	0.82 (inactive)
CCCc1nc(C)c2c(=O)nc(-c3cc(S(=O)(=O)N4CCN(CC)CC4)ccc3OCC)[nH]n12 [Vardenafil citrate] (stock concentration (mM, diluted 1:100): 7.2)	-0.18 (inactive)
CC(C)/N=c1\cc2n(-c3ccc(Cl)cc3)c3ccccc3nc-2cc1Nc1ccc(Cl)cc1 [Clofazimine] (stock concentration (mM, diluted 1:100): 10)	-1.5 (inactive)
CC[C@H]1OC(=O)[C@H](C)[C@@H](O[C@H]2C[C@@](C)(OC)[C@@H](O)[C@H](C)O2)[C@H](C)[C@@H](O[C@@H]2O[C@H](C)C[C@H](N(C)C)[C@H]2O)[C@](C)(OC)C[C@@H](C)C(=O)[C@H](C)[C@@H](O)[C@]1(C)O [Clarithromycin] (stock concentration (mM, diluted 1:100): 10)	-1.54 (inactive)
C[C@]12CC[C@@H]3c4ccc(O)cc4CC[C@H]3[C@@H]1CC[C@@H]2O [Beta-Estradiol] (stock concentration (mM, diluted 1:100): 10)	-2.13 (inactive)
CN(CCO)CC(O)Cn1cnc2c1c(=O)n(C)c(=O)n2C (stereo unspecified) [Xanthinol nicotinate] (stock concentration (mM, diluted 1:100): 10)	-0.61 (inactive)
CC(=O)O[C@H]1C[C@@H]2CC[C@@H]3[C@H](CC[C@@]4(C)[C@H]3C[C@H]([N+]3(C)CCCCC3)[C@@H]4OC(C)=O)[C@@]2(C)C[C@@H]1N1CCCCC1 [Vecuronium bromide] (stock concentration (mM, diluted 1:100): 10)	-1.64 (inactive)
CO[C@H]1/C=C/O[C@@]2(C)Oc3c(C)c(O)c4c(c3C2=O)C2=NC3(CCN(CC(C)C)CC3)NC2=C(NC(=O)/C(C)=C\C=C\[C@H](C)[C@H](O)[C@@H](C)[C@@H](O)[C@@H](C)[C@H](OC(C)=O)[C@@H]1C)C4=O [Rifabutin] (stock concentration (mM, diluted 1:100): 10)	-1.4 (inactive)
COc1ccc2[nH]c([S+]([O-])Cc3ncc(C)c(OC)c3C)nc2c1 (stereo unspecified) [Omeprazole] (stock concentration (mM, diluted 1:100): 10)	-1.05 (inactive)
CC=CC(=O)N(CC)c1ccccc1C [Crotamiton] (stock concentration (mM, diluted 1:100): 10.3)	3.54 (inactive)
O=C(CCNNC(=O)c1ccncc1)NCc1ccccc1 [Nialamide] (stock concentration (mM, diluted 1:100): 10)	-1.89 (inactive)
